# Bioassay records (PubChem BioAssay)
# HP1b binding inh: HP1-beta chromodomain-methylated histone interaction inhibition | P83916 | AlphaScreen HP1-beta / biotin-H3K9me3 peptide binding | Potency, µM (titrated, usually from 114 µM), usual class: inhibitors | 390,000 compounds, 0.56% hits; further: nearly all actives have a fitted effect of over 70% in size
#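 Compound inhibition of the preformed complex between 50 nM HP1-beta and 50 nM biotinylated H3K9me3 peptide was read by AlphaScreen. Buffer was PBS pH 7.4 with 0.01% Tween-20. Incubations ran 30 min at room temperature, with 10 ug/mL donor/acceptor beads.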
# KDM4E inh: inhibitors of human JMJD2E histone demethylase. JMJD2E catalytic domain, FDH-coupled NADH fluorescence (FDH is formaldehyde dehydrogenase). B2RXH2. Potency, µM (titrated, usually from 57.1 µM), hits mostly inhibitors. 230,000 compounds, 1.6% hits; active means well fitted inhibition curve with a large enough effect, not every such curve was filed as active; inconclusive means small, poorly fitted or top-dose-only effect, or another doubt; inactive means no such curve, though single readings can be large or run the other way; further: nearly all actives have a fitted effect of over 50% in size
# JMJD2A Tudor: blocks the human JMJD2A Tudor domain | 390,000 compounds, 4.4% hits | O75164 | Potency, µM (titrated, usually from 114 µM), hits mostly inhibitors | AlphaScreen JMJD2A-Tudor / H3K4me3 peptide binding; further: nearly all actives have a fitted effect of over 50% in size
# BAZ2B inh: inhibitors of human BAZ2B bromodomain; Q9UIF8; AlphaScreen BAZ2B-H3K14Ac peptide displacement; Potency, µM (titrated, usually from 114 µM), actives largely listed as inhibitors; 360,000 compounds, 4.4% hits; further: nearly all actives have a fitted effect of over 60% in size
#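 AlphaScreen displacement: compounds (up to 110uM) incubated 30 min at room temperature with a preformed 50 nM BAZ2B/50 nM biotinylated H3K14Ac peptide complex in PBS pH 7.4 with Tween-20. Donor and acceptor beads at 10 ug/mL final added, 20 min light-protected before reading.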
# L3MBTL1 block: blocks human L3MBTL1 | Q9Y468 | AlphaScreen L3MBTL1–H3K9me1 peptide binding | Potency, µM (highest dose often 57.1 µM), most hits filed as inhibitors | 230,000 compounds, 0.66% hits | AID 485360; further: nearly all actives have a fitted effect of over 60% in size
#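 L3MBTL1 (50 nM) pre-complexed 30 min with biotinylated H3(1-15)K9me1 peptide (75 nM), then compounds added for 30 min at room temperature; AlphaScreen streptavidin donor/nickel chelate acceptor beads (10 ug/mL final) read after 30 min dark incubation.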
# PI5P4Ka inh: blocks human PI5P4K alpha kinase activity; PI5P4Kalpha enzyme, ADP-Glo luminescence, 60 min; stronger effect = lower value; max response, %; 330,000 compounds, 1.2% hits; P48426; active means max response of -50% or lower; inconclusive means between -30% and -50%; inactive means -30% or higher; further: value at the top dose of about 77 µM
# Target sequence (P48426 whole entry, looked up): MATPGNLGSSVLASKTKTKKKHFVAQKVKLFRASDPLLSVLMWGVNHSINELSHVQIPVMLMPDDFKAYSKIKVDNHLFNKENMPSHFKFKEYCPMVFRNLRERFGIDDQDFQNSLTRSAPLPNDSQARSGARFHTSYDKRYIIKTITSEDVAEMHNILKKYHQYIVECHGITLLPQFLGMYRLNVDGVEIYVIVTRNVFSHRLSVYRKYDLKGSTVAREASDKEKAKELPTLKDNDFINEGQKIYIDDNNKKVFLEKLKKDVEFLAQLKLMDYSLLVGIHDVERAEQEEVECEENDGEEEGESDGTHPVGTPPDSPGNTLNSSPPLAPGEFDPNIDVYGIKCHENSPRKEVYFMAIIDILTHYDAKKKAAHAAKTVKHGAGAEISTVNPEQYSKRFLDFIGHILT
#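 qHTS, 1536-well: enzyme/substrate mix, compound by pin tool, 5 microM ATP final; RT 60 min; ADP-Glo reagents 1 (45 min) then 2 (30 min); luminescence.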
# Numbers stand for hits; . = inactive; ? = inconclusive; / = not tested or not shown; [ ] = dose if it differs, or a comment. Hits are enriched below; roughly 5.7% of the tested compounds scored in any of these assays. Unless noted, the call rests on the fitted dose curve; in most records, active means well fitted inhibition curve with a large enough effect; inconclusive means small, poorly fitted or top-dose-only effect; inactive means no such curve, though single readings can be large or run the other way.
SMILES,HP1b binding inh,KDM4E inh,JMJD2A Tudor,BAZ2B inh,L3MBTL1 block,PI5P4Ka inh
CCOC(=O)C1CCN(C2=C(NS(=O)(=O)c3ccc(Br)cc3)C(=O)c3ccccc3C2=O)CC1,7.08µM,/,7.94µM,5.62µM,/,.
O=C(Cn1ccc2cc(S(=O)(=O)N3CCCC3)ccc21)NCc1ccco1,.,/,79.4µM,.,/,.
NC(=O)C1CCN(C2=C(Cl)C(=O)c3ccccc3C2=O)CC1,?,.,.,25.1µM,?,/
CCOC(=O)c1c(S(=O)(=O)N2CCCC(C(=O)Nc3ccc(OCC)cc3)C2)c(C)n(C)c1C (stereo unspecified),.,/,.,.,/,/
COc1cc2c(cc1OC)CN(C(=O)c1ccc(N3CCCC3)c([N+](=O)[O-])c1)CC2,?,/,50.1µM,44.7µM,.,.
Cc1nc(CN(C)c2ncnc3cc(-c4ccc5c(c4)OCO5)ccc23)cs1,/,/,89.1µM,/,/,/
CCOc1ccccc1Nc1nc(N)nc(CSc2nccc(C)n2)n1,.,.,.,.,.,.
COc1cccc(C=O)c1OCCCOc1cccc2cccnc12,.,/,.,.,.,.
COC(=O)c1cc2c(-c3ccccc3)c(C)c3ccccn3c-2c1C(=O)OC,?,.,45µM,14µM,/,.
CCc1c(O)cc(=O)n(-c2ccccc2)c1-c1ccccc1,.,.,.,56.2µM,.,?
Cc1sc2ncn(CC(=O)N3CCN(c4ccc(Cl)cc4)CC3)c(=O)c2c1S(=O)(=O)N1CCN(c2ncccn2)CC1,.,/,.,.,/,/
O=C1NC[C@@H](CCCCN2C[C@H](Cc3ccc(O)cc3)N(CCc3ccccc3)C(=O)C2=O)N(Cc2ccccc2)C1=O,/,/,/,/,/,.
Cn1c(-c2ccco2)n[nH]c1=S,.,?,7.9µM,.,.,.
CN(C)c1ccc(/C=N/n2c(-c3ccccc3Br)n[nH]c2=S)cc1,.,?,14µM,?,/,.
CC1=C(C(=O)OC2CCCCCC2)C(c2c(F)cccc2Cl)CC(=O)N1 (stereo unspecified),.,/,.,.,/,/
CC(=O)Nc1c(C)nn(-c2ccccc2)c1N1CCC(C(=O)Nc2ccc(Cl)cc2C)CC1,.,/,.,.,/,/
CCOC(=O)c1c(-c2ccccc2)oc2ccc(N(C(C)=O)S(=O)(=O)c3cc(C)ccc3C)cc12,.,/,.,.,/,/
Cc1nnc(C)n1/N=C/c1cc(Br)ccc1O,.,.,28.2µM,.,.,.
CCOC(=O)Cc1csc(N/N=C\c2ccc(N(C)C)cc2)n1,.,/,40µM,11µM,/,.
CCOCCn1c2ccccc2c2nc3ccccc3nc21,.,/,.,.,/,.
CCOC(=O)c1c(N2C(=O)C3C4C=CC(O4)C3C2=O)sc2c1CCCC2 (stereo unspecified),?,.,56µM,.,/,.
CCOc1ccc2nc(NS(=O)(=O)c3ccc4c(c3)n(C)c(=O)n4C)sc2c1,.,.,.,56µM,.,.
CN(Cc1ccccc1)CC(O)CN(C)Cc1ccccc1,.,/,.,/,/,.
COC(=O)CCC(=O)Nc1ccccc1C(=O)Nc1ccccc1,.,.,.,.,.,.
CCc1ccc(C(=O)c2cn(CC(=O)Nc3ccc4c(c3)OCO4)c3ccc(CC)cc3c2=O)cc1,.,/,.,79.4µM,/,/
SMILES,HP1b binding inh,KDM4E inh,JMJD2A Tudor,BAZ2B inh,L3MBTL1 block,PI5P4Ka inh
CN(Cc1ccccc1)Cc1c(F)cccc1F,?,?,7.08µM,56.2µM,.,/
COc1ccc(N(CC(=O)NC2CCCC2)C(=O)Cn2nnc(-c3ccc(OC)c(OC)c3)n2)cc1,.,.,.,.,.,.
CCCCCC1C(=O)C[C@@H]2CCN3C(=O)CCC[C@H]1[C@H]23 (stereo partly specified),.,/,.,/,.,.
Fc1ccccc1-c1ccc(-c2nc3ccc(Cl)cn3c2Nc2ccc(Cl)cc2)o1,?,/,44.7µM,/,/,/
CCCCCCN1C=C/C(=C\C=C(C#N)C#N)c2ccccc21,?,.,2.8µM,3.2µM,.,.
CCOC(=O)C1CCCN(C2=NC(=O)/C(=C/c3ccc(N(C)C)cc3)S2)C1 (stereo unspecified),.,/,.,45µM,/,.
CC(=O)[C@@H]1[C@H]2[C@H](C(=O)[C@H]3OC[C@@H]2O3)[C@H]2C=Cc3ccccc3N21,/,13µM,/,/,/,/
C=CCc1ccc(OCCCCCN2CCOCC2)c(OC)c1,?,.,3.5µM,50µM,.,.
